# According to PubChem BioAssay (NCATS):
# Results filed as inconclusive are left out. Activity calls are given as the source filed them. Unless noted, calls follow the shape of the dose curve; as a rule, active = well fitted curve in the direction sought with a large enough effect; inconclusive = small, poorly fitted or top-dose-only effect, or another doubt; inactive = no such curve, though single readings can be large; an effect the other way counts as inactive or inconclusive.
# Legend:
# [1] = molecular target: Ubiquitin carboxyl-terminal hydrolase 1 (Homo sapiens) (UniProt O94782); assay: Inhibitors of USP1/UAF1: Pilot qHTS (AID 504865); also: potency is read from the fitted curve at half-maximal effect; nearly all actives have a fitted effect of over 35% in size
# In short: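 Enzyme-free wells gave the negative control, while test wells held 1nM USP1/UAF1 preincubated with compound for 15 min at room temperature. Ub-Rho at 150nM final started the reaction, and fluorescence at 480/540 nm was recorded kinetically.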
# [2] = molecular target: Luciferin 4-monooxygenase (Photinus pyralis) (UniProt P08659); assay: Biochemical firefly luciferase enzyme assay for NPC (AID 624030);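 also: purified P. pyralis luciferase at 10 nM with luciferin and ATP substrate; nearly all actives have a fitted effect of over 70% in size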
# In short: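 Counter-screen for direct inhibition of the luciferase enzyme by approved-drug library compounds, run at 10 nM enzyme in 50 mM Tris acetate (final). Luminescence was read within 5 min of enzyme-buffer addition and normalized to PTC124 versus DMSO (0%).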
# [3] = S16 Schwann cell viability assay (CellTiter-Glo assay) (AID 624031); also: potency is read from the fitted curve at half-maximal effect; nearly all actives have a fitted effect of over 70% in size
# In short: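 Native S16 Schwann cells (rat), serum-containing medium, overnight attachment then 24 h drug exposure at 37 °C/5% CO2. CellTiter-Glo ATP signal; normalized to cell-free and vehicle wells.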
# [4] = S16 Schwann cell PMP22 intronic element firefly luciferase assay (AID 624032); also: potency is read from the fitted curve at half-maximal effect; nearly all actives have a fitted effect of over 30% in size
# In short: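 Rat S16 Schwann cells stably carrying a PMP22 intronic element-driven Fluc reporter were seeded overnight, then exposed to compounds for 24 h at 37 °C. Luminescence was normalized to PTC124 (positive control) and DMSO (0% activity).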
# [5] = S16 Schwann cell PMP22 intronic element beta-lactamase assay (AID 624044; calls by dose curve; also: potency is read from the fitted curve at half-maximal effect; nearly all actives have a fitted effect of over 15% in size)
# In short: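 Rat S16 Schwann cells with beta-Lac driven by a PMP22 intronic element, compound-treated 24 h at 37 °C. LiveBLAzer FRET B/G read: 460 nm normalized to potassium clavulanate vs DMSO; 535 nm FRET as viability; concentration-effect curves classified.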
# [6] = qHTS Assay for Identifying Gametocytocidal Compounds (AID 743244); also: potency is read from the fitted curve at half-maximal effect; settings: P. falciparum 3D7 stage III-V gametocytes, alamarBlue, 72 h; max response: stronger effect = lower value
# In short: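 3D7 gametocytes, stages III–V, 20,000/well; cpd 72 h, 37 °C/5% CO2; + alamarBlue 24 h; fluor. Ex 525/Em 598.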
# [7] = qHTS profiling for inhibitors of Plasmodium falciparum proliferation (AID 504749); also: potency is read from the fitted curve at half-maximal effect; nearly all actives have a fitted effect of over 60% in size; settings: P. falciparum in erythrocytes, SYBR Green DNA, 72 h
# In short: (§1)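 P. falciparum-infected erythrocytes (0.3% parasitemia, 2.5% hematocrit final) were exposed to compounds for 72 h at 37 C in 5% CO2, then lysed with SYBR Green buffer overnight at room temperature; parasite DNA fluorescence was normalized to artemisinin and DMSO controls.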
# 3D7 = assay: as above; settings: P. falciparum in erythrocytes, SYBR Green DNA, 72 h; series mostly up to 28.7 µM
# In short: as §1
# 7G8 = assay: as above; settings: P. falciparum in erythrocytes, SYBR Green DNA, 72 h; series mostly up to 28.7 µM
# In short: as §1
# AA1029 = assay: as above; settings: P. falciparum in erythrocytes, SYBR Green DNA, 72 h; series mostly up to 28.7 µM
# In short: as §1
# AS120 = assay: as above; settings: P. falciparum in erythrocytes, SYBR Green DNA, 72 h; series mostly up to 28.7 µM
# In short: as §1
# ATS189 = assay: as above; settings: P. falciparum in erythrocytes, SYBR Green DNA, 72 h; series mostly up to 28.7 µM
# In short: as §1
# ATS95 = assay: as above; settings: P. falciparum in erythrocytes, SYBR Green DNA, 72 h; series mostly up to 28.7 µM
# In short: as §1
# C2A = assay: as above; settings: P. falciparum in erythrocytes, SYBR Green DNA, 72 h; series mostly up to 28.7 µM
# In short: as §1
# CP185 = assay: as above; settings: P. falciparum in erythrocytes, SYBR Green DNA, 72 h; series mostly up to 28.7 µM
# In short: as §1
# CP191 = assay: as above; settings: P. falciparum in erythrocytes, SYBR Green DNA, 72 h; series mostly up to 28.7 µM
# In short: as §1
# CP192 = assay: as above; settings: P. falciparum in erythrocytes, SYBR Green DNA, 72 h; series mostly up to 28.7 µM
# In short: as §1
# CP194 = assay: as above; settings: P. falciparum in erythrocytes, SYBR Green DNA, 72 h; series mostly up to 28.7 µM
# In short: as §1
# CP201 = assay: as above; settings: P. falciparum in erythrocytes, SYBR Green DNA, 72 h; series mostly up to 28.7 µM
# In short: as §1
# CP203 = assay: as above; settings: P. falciparum in erythrocytes, SYBR Green DNA, 72 h; series mostly up to 28.7 µM
# In short: as §1
# CP211 = assay: as above; settings: P. falciparum in erythrocytes, SYBR Green DNA, 72 h; series mostly up to 28.7 µM
# In short: as §1
# CP215 = assay: as above; settings: P. falciparum in erythrocytes, SYBR Green DNA, 72 h; series mostly up to 28.7 µM
# In short: as §1
# CP217 = assay: as above; settings: P. falciparum in erythrocytes, SYBR Green DNA, 72 h; series mostly up to 28.7 µM
# In short: as §1
# CP237 = assay: as above; settings: P. falciparum in erythrocytes, SYBR Green DNA, 72 h; series mostly up to 28.7 µM
# In short: as §1
# CP238 = assay: as above; settings: P. falciparum in erythrocytes, SYBR Green DNA, 72 h; series mostly up to 28.7 µM
# In short: as §1
# CP247 = assay: as above; settings: P. falciparum in erythrocytes, SYBR Green DNA, 72 h; series mostly up to 28.7 µM
# In short: as §1
# CP250 = assay: as above; settings: P. falciparum in erythrocytes, SYBR Green DNA, 72 h; series mostly up to 28.7 µM
# In short: as §1
# CP252 = assay: as above; settings: P. falciparum in erythrocytes, SYBR Green DNA, 72 h; series mostly up to 28.7 µM
# In short: as §1
# CP256 = assay: as above; settings: P. falciparum in erythrocytes, SYBR Green DNA, 72 h; series mostly up to 28.7 µM
# In short: as §1
# Ubiquitin carboxyl-terminal hydrolase 1 (Homo sapiens), sequence (O94782 whole entry, looked up): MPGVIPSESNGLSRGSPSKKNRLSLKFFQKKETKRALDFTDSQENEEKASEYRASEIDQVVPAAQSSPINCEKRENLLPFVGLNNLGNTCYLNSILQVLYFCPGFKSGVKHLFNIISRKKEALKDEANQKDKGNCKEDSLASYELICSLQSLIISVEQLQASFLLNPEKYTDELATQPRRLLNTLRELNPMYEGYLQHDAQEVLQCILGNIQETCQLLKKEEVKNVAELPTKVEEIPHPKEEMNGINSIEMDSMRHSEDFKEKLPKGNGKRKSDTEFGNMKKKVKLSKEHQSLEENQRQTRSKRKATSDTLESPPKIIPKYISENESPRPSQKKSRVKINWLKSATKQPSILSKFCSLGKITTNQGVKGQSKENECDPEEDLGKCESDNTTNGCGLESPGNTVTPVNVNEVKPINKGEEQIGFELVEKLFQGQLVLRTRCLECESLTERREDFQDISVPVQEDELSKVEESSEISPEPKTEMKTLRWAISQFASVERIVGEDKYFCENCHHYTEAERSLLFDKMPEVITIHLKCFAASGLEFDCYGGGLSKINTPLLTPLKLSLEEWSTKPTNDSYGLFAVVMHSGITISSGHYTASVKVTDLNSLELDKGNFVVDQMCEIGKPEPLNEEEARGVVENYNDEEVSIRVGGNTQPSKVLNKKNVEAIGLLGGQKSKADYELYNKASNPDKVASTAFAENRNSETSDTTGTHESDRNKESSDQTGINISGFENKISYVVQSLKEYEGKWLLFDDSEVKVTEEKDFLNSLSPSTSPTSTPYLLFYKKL
# Luciferin 4-monooxygenase (Photinus pyralis), sequence (P08659 whole entry, looked up): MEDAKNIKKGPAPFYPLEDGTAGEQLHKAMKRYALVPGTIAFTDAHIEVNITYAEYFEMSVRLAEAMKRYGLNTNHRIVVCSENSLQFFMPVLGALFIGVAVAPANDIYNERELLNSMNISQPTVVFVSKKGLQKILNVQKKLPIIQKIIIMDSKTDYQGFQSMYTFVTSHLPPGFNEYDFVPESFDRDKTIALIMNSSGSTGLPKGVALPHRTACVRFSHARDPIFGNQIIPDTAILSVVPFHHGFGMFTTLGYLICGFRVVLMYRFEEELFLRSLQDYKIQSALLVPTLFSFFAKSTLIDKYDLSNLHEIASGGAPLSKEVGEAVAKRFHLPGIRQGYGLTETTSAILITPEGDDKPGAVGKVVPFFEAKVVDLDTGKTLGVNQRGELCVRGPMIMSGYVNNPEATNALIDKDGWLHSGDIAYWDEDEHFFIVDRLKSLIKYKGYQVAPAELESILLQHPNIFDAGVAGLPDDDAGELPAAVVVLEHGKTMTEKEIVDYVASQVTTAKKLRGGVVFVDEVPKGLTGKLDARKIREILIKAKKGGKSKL
structure (smiles),measurement,setting,value
CCCCCCCCCC[N+](C)(C)CCCCCCCCCC,Potency,[1],31.6 µM (active)
same,Potency,[2],inactive
same,Potency,[3],18.1 µM (active)
same,Potency,[4],16.1 µM (active)
same,Potency,[5],25.1 µM (active)
same,Potency,[6],7.94 µM (active)
same,Potency,[7]; parasite line A,5.01 µM (active)
same,Potency,[7]; parasite line B,6.31 µM (active)
same,Potency,3D7,2 µM (active)
same,Potency,7G8,2 µM (active)
same,Potency,AA1029,7.08 µM (active)
same,Potency,AS120,6.31 µM (active)
same,Potency,ATS189,7.08 µM (active)
same,Potency,ATS95,6.31 µM (active)
same,Potency,C2A,4.47 µM (active)
same,Potency,CP185,4.47 µM (active)
same,Potency,CP191,3.98 µM (active)
same,Potency,CP192,4.78 µM (active)
same,Potency,CP194,6.75 µM (active)
same,Potency,CP201,9.53 µM (active)
same,Potency,CP203,6.75 µM (active)
same,Potency,CP211,9.53 µM (active)
same,Potency,CP215,8.49 µM (active)
same,Potency,CP217,4.47 µM (active)
same,Potency,CP237,7.08 µM (active)
same,Potency,CP238,5.62 µM (active)
same,Potency,CP247,4.47 µM (active)
same,Potency,CP250,4.47 µM (active)
same,Potency,CP252,7.08 µM (active)
same,Potency,CP256,4.47 µM (active)
